# From PubChem BioAssay
# S2 tox: reduces viability in counter-screen for ATXN expression inhibitors. 400,000 compounds, 0.49% hits. S2 cells (HEK-293 line with an ATXN2-luciferase reporter) viability, CellTiter-Fluor protease fluorescence, 24 h. AID 651635. Potency, µM (doses to about 56.7 µM), most hits filed as cytotoxic; also: nearly all actives have a fitted effect of over 40% in size
# TGFb SMAD3 inh: inhibitors of TGF-b signaling; HepG2 CAGA-GFP TGF-b/SMAD3 reporter, GFP fluorescence, 18 h; TGF-beta stimulated, 500 pg/mL final; Potency, µM (doses to about 46.1 µM), for the others: at the highest dose activity, negative = inhibition, hits mostly inhibitors; 410,000 compounds, 1.2% hits; also: % is scaled to controls: 0 for no effect and ±100 for the full control effect; nearly all actives have a fitted effect of over 65% in size
#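 Cell-based qHTS in HEPG2 carrying a CAGA-GFP Smad reporter; compounds added before 500 pg/mL final TGF-beta, 18 h incubation at 37 degrees C, GFP fluorescence quantified per cell by imaging cytometry.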
# Nrf2 block: Nrf2 pathway inhibition | A549 ARE-Fluc reporter, luciferase luminescence, 18-24 h | AID 504444 | Potency, µM (series often up to 46 µM), for the others: at the highest dose activity change, negative = inhibition, actives largely listed as inhibitors | 360,000 compounds, 2.1% hits; also: % is scaled to controls: 0 for no effect and ±100 for the full control effect; nearly all actives have a fitted effect of over 60% in size
#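 Quantitative HTS in A549 cells stably bearing an antioxidant response element-firefly luciferase construct. Inhibition of Nrf2-driven transcription was scored by luminescence after 18-24 h of compound exposure at 37 °C.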
# A549 viability: kills or reduces viability of A549 cells in Nrf2 counter-screen; Potency, µM (series often up to 46 µM), without a hit: at the highest dose activity change, negative = cytotoxicity, actives largely listed as inhibitors; 390,000 compounds, 0.16% hits; A549 ARE-Fluc cells, CellTiter-Fluor viability, 18-24 h; also: % is scaled to controls: 0 for no effect and ±100 for the full control effect
#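 Cytotoxicity counterscreen: CellTiter-Fluor fluorescence was measured in A549 ARE_Fluc cells after 18-24 h of compound exposure in a concentration series. The subsequent BugLite luminescent read reports ARE-luciferase activity.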
# HepG2 tox: HepG2 cytotoxicity, counter-screen for TGF-b inhibitors; Potency, µM (top dose mostly 46.1 µM), without a hit: at the highest dose activity change, negative = cytotoxicity, actives largely listed as cytotoxic; 410,000 compounds, 0.76% hits; AID 588856; HepG2 CAGA-GFP viability, ATP luminescence, 18 h
#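 CellTiter-Glo luminescence gave cytotoxicity after 18 hours at 37 degrees C. The cells were HepG2 CAGA-GFP in 1% FBS DMEM, stimulated with 500 pg/mL TGF-beta after compound addition. %Activity was normalised to no-cell wells (complete cell-killing) and DMSO (no toxicity), and curves were fitted and classified.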
# ATXN2 expr inh: ATXN2 expression inhibition | HEK-293 ATXN2-luciferase reporter, luminescence, 24 h | 360,000 compounds, 0.72% hits | Potency, µM (top dose mostly 57 µM), for inactives: top-dose activity change, negative = inhibition, most hits filed as inhibitors; also: % is scaled to controls: 0 for no effect and ±100 for the full control effect; nearly all actives have a fitted effect of over 55% in size
#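 ATXN2-luciferase reporter cells (luciferase flanked by upstream and downstream ATXN2 gene portions) were treated 24 h at 37 °C with compounds at up to 57 uM. SteadyGlo luminescence gave expression; GF-AFC fluorescence gave viability.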
# * marks the source's active call; other numbers are inactive results; i = inactive; ? = inconclusive; . = not tested or not shown; [ ] = remark or other dose. Rows were chosen to be rich in hits. Some 3.8% of all compounds tested hit in one or more screens of this group. Calls follow the shape of the dose curve; as a rule, active = well fitted curve in the direction sought with a large enough effect; inconclusive = small, poorly fitted or top-dose-only effect, or another doubt; inactive = no such curve, though single readings can be large; an effect the other way counts as inactive or inconclusive. Potency is read from the fitted curve at half-maximal effect.
SMILES,S2 tox,TGFb SMAD3 inh,Nrf2 block,A549 viability,HepG2 tox,ATXN2 expr inh
CCCOP(=O)(OCCC)C(NC(=O)c1cc(OC)c(OC)c(OC)c1)c1ccccc1 (stereo unspecified),i,0%,-8%,0%,-22%,-9%
O=C(Nc1ccc(Br)cc1)c1cccc(S(=O)(=O)N2CCc3ccccc32)c1,i,?,16µM*,-22%,-21%,?
CN1C(=O)/C(=C/c2ccc(Cl)s2)C(=O)NC1=S,16µM*,-14%,?,-13%,-20%,?
CCN[C@@H](C)Cc1cccc(C(F)(F)F)c1,i,21%,-9%,-8%,-7%,0%
COc1ccccc1CNC(=O)CCS(=O)(=O)c1ccc2c(c1)oc(=O)n2C,i,-7%,17%,0%,-35%,1%
CC(Oc1ccccc1)C(=O)Nc1ccc(C(=O)OCc2cc(=O)n3nc(C4CC4)sc3n2)cc1 (stereo unspecified),?,-4%,.,-12%,-25%,-40%
O=C(NCc1ccc(Cl)cc1)C1CCN(C(=O)c2cnn(-c3ccccc3)c2-n2cccc2)CC1,i,?,?,-20%,-28%,?
CCN(CC)C(=O)N[C@@H]1C=C2c3cccc4[nH]cc(c34)C[C@@H]2N(C)C1,i,.,.,.,.,0%
Cc1ccc(C)c(NP(=O)(Oc2ccccc2)Oc2ccccc2)c1,i,?,21µM*,?,-39%,0%
CCc1ccc([C@H]2[C@@H]3C(=O)C[C@@H]4C(=O)N(Cc5ccccc5)C(=O)[C@@H]4[C@@H]3CN2S(=O)(=O)c2ccc(C)cc2)cc1,i,?,.,.,2%,7%
COc1cccc(CN2CCc3nc(N4CCN(c5ncccn5)CC4)ncc3C2)c1,?,?,.,-14%,-23%,?
CCc1ccc(CNC(=O)C2CCN(C(=O)c3ccc(-n4c(C)cc5ccccc54)s3)CC2)cc1,.,?,18µM*,-29%,-27%,.
CCOc1ccc2nc(NC(=O)c3cccn(Cc4ccccc4Cl)c3=O)sc2c1,i,3%,.,0%,4%,8%
COC(=O)C1=C(c2ccc(-c3ccccc3)c(F)c2)C[C@@H]2CC[C@H]1N2C(=O)NC1Cc2ccccc2C1,i,-23%,?,-19%,-10%,-22%
Cc1ccc(-n2nc3c(=O)n(CC(=O)NCC(C)c4ccccc4)nc(C)c3c2C)cc1 (stereo unspecified),?,-26%,-11%,0%,-13%,-27%
Cc1ccc(NC(=O)COc2ccc(-c3nn(C)c(=O)c4ccccc34)cc2)c(C)c1,.,.,18µM*,-15%,-10%,.
COC(=O)c1ccc(N2CCN(C)CC2)c([N+](=O)[O-])c1,i,-17%,0%,-3%,1%,-13%
CC(=O)NC(Cc1ccc(N(CCCl)CCCl)cc1)C(=O)NCC(=O)NCC(=O)O (stereo unspecified),i,11%,16%,2%,8%,-27%
COc1ccccc1CNc1nc(NCc2ccccc2SC)c2sccc2n1,?,?,.,.,-55%,?
COc1ccc(-n2nnnc2C(c2cc3ccccc3o2)N2CCC(n3c(=O)[nH]c4ccccc43)CC2)cc1 (stereo unspecified),7.9µM*,?,.,.,-28%,7.9µM*
Cc1nn2c(=O)cc(N3CCNCC3)nc2s1,.,.,0%,11%,.,.
CCn1nc(-c2cccs2)nc2c(=O)n(C)c(=O)nc1-2,i,?,5.2µM*,1.5µM*,0.35µM*,6%
CC1CCCN(CCCNC(=O)c2ccc3c(c2)N(Cc2cccc(Cl)c2)C(=O)c2ccccc2S3=O)C1 (stereo unspecified),?,18µM*,.,.,13µM*,.
COC1=C(C)C(=O)C2=C(C1=O)C(CO)N1C(C#N)C3CC4C(C1C2N1CCOC41)N3C (stereo unspecified),?,7.1µM*,?,?,3%,?
